Measured values published in PubChem BioAssay (NCI).
Compounds without any hit were thinned out: in the full panel of roughly 79,000, 15% have a hit. A number with no mark means an inactive call. Calls of active or inactive are those of the source. Cut-off read from the data, not from the text of the source: active = growth inhibition above about 70%; inactive = the rest.

Legend:
[1] = NCI Yeast Anticancer Drug Screen. Data for the rad50 strain (AID 155);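 note: 0% = growth of vehicle-only cultures of the same strain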; conditions: S. cerevisiae rad50 strain growth inhibition; at 50.0 µM; hits give high values
How it was run: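 Growth of the mutant yeast was measured after compound exposure and referenced to vehicle-treated cultures.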

[2] = NCI Yeast Anticancer Drug Screen. Data for the mec2-1 strain (AID 157); conditions: S. cerevisiae mec2-1 strain, at 50.0 µM, hits give high values
How it was run: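 Test agents were screened against the mec2-1 yeast strain, with defined DNA repair or cell cycle alteration. Growth was scored as inhibition against vehicle-only controls.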

[3] = NCI Yeast Anticancer Drug Screen. Data for the sgs1 mgt1 strain (AID 161);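 note: 0% = growth of cultures given vehicle only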; conditions: S. cerevisiae sgs1 mgt1 strain, at 50.0 µM, hits give high values
How it was run: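 Inhibition of yeast growth, normalised to vehicle-treated controls, is reported for a strain bearing genetic alterations in DNA damage repair.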

[4] = NCI Yeast Anticancer Drug Screen. Data for the cln2 rad14 strain (AID 165);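 note: 0% = growth equal to vehicle treated cultures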; conditions: S. cerevisiae cln2 rad14 strain, at 50.0 µM, hits give high values
How it was run: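 Growth of compound-exposed yeast (cln2 rad14 genotype) measured and expressed as inhibition relative to vehicle.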

[5] = NCI Yeast Anticancer Drug Screen. Data for the bub3 strain (AID 167); conditions: S. cerevisiae bub3 mutant strain, at 50.0 µM, hits give high values
How it was run: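 Whole-cell yeast assay. The mutant strain was incubated with compounds, and growth inhibition was determined by comparison with vehicle-treated cells.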

[6] = NCI Yeast Anticancer Drug Screen. Data for the mlh1 rad18 strain (AID 175); conditions: S. cerevisiae mlh1 rad18 strain growth inhibition; at 50.0 µM; hits give high values
How it was run: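 In this whole-cell yeast screen, a strain with altered DNA damage repair is challenged with compound, and its growth is measured against matched vehicle-treated controls.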

SMILES	growth inhibition [1]	growth inhibition [2]	growth inhibition [3]	growth inhibition [4]	growth inhibition [5]	growth inhibition [6]
CN(C)C1(c2ccc3ccccc3c2)CSC1	-0.4%	-16.6%	0.55%	-16.2%	-29.8%	2.25%
O=Cc1ccccc1O.O=Cc1ccccc1O.O=Cc1ccccc1O.[La]	-1.05%	-6.95%	4.7%	-10.1%	4.8%	16.9%
c1ccc2c(c1)c1ccccc1c1n[se]nc21	-4.7%	-1.5%	2.75%	-6.25%	7.55%	11.9%
CN1CN(c2ccccc2)C2(CCN(CCCCCCF)CC2)C1=O	-5.55%	-15.9%	-19.4%	-0.15%	-5.95%	16.4%
C=CCCCCCCCCC(=O)Nc1ccc(Cl)cc1C(=O)c1ccccc1	-2.3%	0%	4.3%	28.2%	-7.95%	13.8%
OC[C@@H](O)[C@@H](O)CO	3.2%	-0.25%	-12.1%	15.2%	-5.55%	10.1%
O=S(=O)(N=S(CCCl)CCCl)c1ccccc1	8.3%	11.3%	24.3%	-7.95%	21.4%	21.4%
O=[As](O)(O)c1cccc(O)c1	-6.8%	-7.25%	-8.65%	3.7%	9.25%	-16.1%
CCC(CCl)NC(CC(C)C)CC(C)C (stereo not drawn)	-1.95%	2.95%	-6.75%	-10.5%	-4.7%	-10.8%
NC(=O)Oc1cc(OC(N)=O)cc(N(CCCl)CCCl)c1	32.8%	34%	36.6%	12%	40%	40%
O=C(NN=C1CCN(Cc2ccccc2)CC1)C(O)(c1ccccc1)c1ccccc1	-13.6%	-5.5%	13.8%	-8.5%	-14%	-0.65%
[N-]=[N+]=Nc1ccnc2cc(Cl)ccc12	-29.9%	-5.55%	-9.05%	-68%	-5.45%	-10.7%
CN(C)CC#CCN(C)C	28.1%	5%	-1%	-10.8%	0.45%	7.2%
CO[C@H]1C[C@H](O[C@H]2CC[C@]3(C=O)[C@H]4CC[C@]5(C)[C@@H](C6=CC(=O)OC6)CC[C@]5(O)[C@@H]4CC[C@]3(O)C2)O[C@H](C)[C@H]1O	33.4%	-11.3%	8.6%	0.55%	-6.45%	32.3%
O=[N+]([O-])c1cc(Br)c(O)c(Br)c1	12.2%	18.8%	5.15%	-37.4%	6.75%	32.3%
CC1N=C(c2ccccc2)C2(c3ccccc3)C(C)N12 (stereo not drawn)	-7%	6.8%	-7.7%	-29.2%	-10.3%	5.85%
COC12CC3C4=CCOC5CC(=O)N6c7ccccc7C1(CCN2C4)C6C53 (stereo not drawn)	5.3%	-23.8%	13.3%	16.9%	15.2%	15.4%
COC(=O)c1cc([N+](=O)[O-])cc([N+](=O)[O-])c1	9%	32.2%	16.5%	-8.4%	18.4%	34.1%
Cc1ccc2c(c1)N(CCCl)c1c(ccc3ccccc13)S2	-6.55%	-10%	-6.55%	-67.9%	22.2%	-6.6%

SMILES	growth inhibition [1]	growth inhibition [2]	growth inhibition [3]	growth inhibition [4]	growth inhibition [5]	growth inhibition [6]
O=C1CN=C(c2ccccc2)c2ccncc2N1	4.15%	4.5%	12.6%	19.1%	5.35%	28.6%
COC[C@H]1OC(=O)c2coc3c2[C@@]1(C)C1=C(C3=O)[C@@H]2CCC(=O)[C@@]2(C)C[C@H]1OC(C)=O	92.3% (active)	93.3% (active)	89.4% (active)	89.1% (active)	86.1% (active)	88.8% (active)
CCC1(C(C)=O)CN2CCc3cc(OC)c(OC)cc3C2N2CCc3ccc(OC)c(OC)c3C21 (stereo not drawn)	96.9% (active)	97.8% (active)	97.7% (active)	96.7% (active)	98.5% (active)	98% (active)
N#C[S-].N#C[S-].[Ni+2].c1ccc([PH+](c2ccccc2)c2ccccc2)cc1.c1ccc([PH+](c2ccccc2)c2ccccc2)cc1	35.5%	33.7%	50%	14.3%	34.2%	63%
C[N+]12CCC(c3ccccc3)(CC1)C(O)C2 (stereo not drawn)	-14.6%	-4.75%	2.1%	-5.15%	2.8%	8.1%
CN(C)P1(N(C)C)=NP(c2ccccc2)(c2ccccc2)=NP(N(C)C)(N(C)C)=N1	13.3%	20.9%	47.5%	24.2%	1.9%	48.2%
C[n+]1ccccc1-c1ccc[n+](CCCCC[n+]2cccc(-c3cccc[n+]3C)c2)c1	4.45%	-8.6%	-5.5%	-22.4%	-1.5%	8.15%
O=C(Nc1ncn[nH]1)C(Cl)(Cl)Cl	-4.1%	-15.9%	-7.15%	-53%	-2%	-7.25%
O.O=[N+]([O-])O.[NH2-].[NH2-].[Pt+2]	22.9%	20.4%	8.6%	15.2%	4.55%	31.4%
N#CCC(=O)[O][Sn]([c]1ccccc1)([c]1ccccc1)[c]1ccccc1	98% (active)	98.3% (active)	98.8% (active)	97.8% (active)	97.8% (active)	98.7% (active)
ClCc1cccnc1	16.9%	-2.35%	5.25%	18.1%	3.6%	31.7%
CN(C)CCCNc1c2c(nc3ccc(Cl)cc13)CCCC2	-1.2%	-20.4%	-31.8%	6.6%	9.15%	-7.3%
COc1ccccc1[As](=O)(O)c1ccccc1	-6.45%	-0.85%	-1.45%	-47.6%	-11%	5.25%
CCCCn1c(C)c(C(=O)OCC)c2cc(OCc3ccc(C(=O)Nn4c(C)ccc4C)cc3)c(Br)cc21	7.1%	-30.7%	-15.5%	-18.6%	-27.4%	-20.1%
FC(F)(F)[S-].FC(F)(F)[S-].[C-]#[O+].[C-]#[O+].[C-]#[O+].[C-]#[O+].[C-]#[O+].[C-]#[O+].[C-]#[O+].[C-]#[O+].[Mn].[Mn]	99.3% (active)	99.6% (active)	99.7% (active)	99% (active)	99% (active)	99.3% (active)
[NH2-].[NH2-].[NH2-].[NH2-].[NH2-].[NH2-].[Ru+6]	-15.8%	-12.1%	-21.9%	9.4%	-24.1%	-20.8%
C1CN1[PH+](N1CC1)N1CC1.[C-]#[O+].[C-]#[O+].[C-]#[O+].[C-]#[O+].[C-]#[O+].[W]	-12.8%	-3.85%	-21%	-43.9%	13.1%	3.1%
C=CC1CN2CCC1CC2C(O)c1ccnc2ccccc12 (stereo not drawn) (tested in a mixture with another compound)	-3.9%	-17.1%	-5.4%	-4.05%	-1.4%	1.75%
O=C(CBr)OCCOC(=O)CBr	0.55%	18.4%	-8.5%	14.4%	28.5%	-3.95%
